# Luciferase inh – inhibitors of firefly (Photinus pyralis) luciferase; purified P. pyralis luciferase, luminescence, biochemical; Potency, µM (highest dose often 115 µM), usual class: inhibitors; 76,000 tested, 2.5% active; AID 1347043; further: on the % scale 0 is the no-effect control and ±100 the full control effect; nearly all actives have a fitted effect of over 65% in size
#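 Luminescence read by CCD imager after adding enzyme (10nM final) to wells holding compound, titrated in qHTS. Substrates 10uM each D-luciferin and ATP; buffer 50mM Tris acetate pH 7.5, 10mM Mg acetate, Tween-20, BSA.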
# HEK cytotox – kills HEK 293 cells | HEK 293 viability, ATP luminescence (CellTiter-Glo), 48-72 h | Potency, µM (series often up to 115 µM), for inactives: at the top dose activity change, negative = cytotoxicity, hits mostly inhibitors | 94,000 tested, 6.6% active; further: on the % scale 0 is the no-effect control and ±100 the full control effect; nearly all actives have a fitted effect of over 60% in size
#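 CellTiter-Glo luminescence (cellular ATP) was read after 48 or 72 hr of compound exposure at 37 degree Celsius. Cells were HEK 293 plated at 250 cells/well.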
# NIH3T3 tox – kills NIH 3T3 cells; 94,000 tested, 4.3% active; Potency, µM (series often up to 96.7 µM), without a hit: at the top dose activity change, negative = cytotoxicity, usual class: inhibitors; NIH 3T3 viability, CellTiter-Glo ATP luminescence, 48-72 h; further: on the % scale 0 is the no-effect control and ±100 the full control effect; nearly all actives have a fitted effect of over 55% in size
#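 First NIH 3T3 cells are plated at 400 cells/well; next compound is pinned in; then plates incubate 48 or 72 hr at 37 °C; finally CellTiter-Glo is added and luminescence read after 10 min.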
# NPR1 antag – antagonists of human natriuretic peptide receptor Npr1; AID 1347048; 76,000 tested, 1.6% active; Potency, µM (series often up to 46.3 µM), for inactives: top-dose activity change, negative = inhibition, usual class: inhibitors; HEK293 hNpr1 GloSensor cGMP, ANP-stimulated luminescence; P16066; calls by dose curve; further: on the % scale 0 is the no-effect control and ±100 the full control effect; nearly all actives have a fitted effect of over 60% in size
# Target sequence (P16066 whole entry, looked up): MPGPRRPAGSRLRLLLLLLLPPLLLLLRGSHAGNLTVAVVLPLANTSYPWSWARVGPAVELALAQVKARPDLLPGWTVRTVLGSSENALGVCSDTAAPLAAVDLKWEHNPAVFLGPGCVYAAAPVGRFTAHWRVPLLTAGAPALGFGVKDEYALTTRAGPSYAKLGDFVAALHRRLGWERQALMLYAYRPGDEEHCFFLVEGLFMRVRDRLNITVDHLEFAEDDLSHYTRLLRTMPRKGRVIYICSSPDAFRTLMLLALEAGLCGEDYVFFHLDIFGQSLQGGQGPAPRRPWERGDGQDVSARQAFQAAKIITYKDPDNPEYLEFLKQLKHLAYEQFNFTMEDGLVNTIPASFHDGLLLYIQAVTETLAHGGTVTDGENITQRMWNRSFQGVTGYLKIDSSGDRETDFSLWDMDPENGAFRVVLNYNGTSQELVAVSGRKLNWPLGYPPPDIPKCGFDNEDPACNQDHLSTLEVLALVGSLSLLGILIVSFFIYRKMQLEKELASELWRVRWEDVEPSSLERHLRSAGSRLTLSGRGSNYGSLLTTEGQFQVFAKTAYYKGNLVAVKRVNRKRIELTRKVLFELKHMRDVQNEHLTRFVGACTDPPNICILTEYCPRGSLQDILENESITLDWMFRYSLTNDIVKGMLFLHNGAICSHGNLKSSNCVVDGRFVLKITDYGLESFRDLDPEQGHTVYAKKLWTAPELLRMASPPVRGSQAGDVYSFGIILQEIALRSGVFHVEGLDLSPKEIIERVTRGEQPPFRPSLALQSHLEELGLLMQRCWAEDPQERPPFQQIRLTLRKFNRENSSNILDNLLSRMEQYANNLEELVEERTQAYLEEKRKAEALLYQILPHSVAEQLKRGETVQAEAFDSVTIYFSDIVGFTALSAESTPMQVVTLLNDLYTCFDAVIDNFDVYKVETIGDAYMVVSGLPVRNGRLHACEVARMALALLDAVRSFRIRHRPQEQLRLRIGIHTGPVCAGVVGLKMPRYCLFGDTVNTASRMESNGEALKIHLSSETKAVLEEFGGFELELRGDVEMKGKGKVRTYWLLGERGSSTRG
#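 Compound pre-incubated 30 min at room temperature on GloSensor-loaded HEK293 cells stably carrying hNpr1 and the pGS-40F cGMP biosensor. Stimulation uses hNppA at 0.1 nM final; luminescence is taken at baseline and 20 min post-agonist.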
# HEK293 viab – counter-screen for SNCA expression inhibitors: cell viability | HEK-293-SNCA-luc viability, GF-AFC fluorescence, 24 h | AID 1671193 | 150,000 tested, 0.12% active | Potency, µM (titrated, usually from 57.1 µM), for inactives: at the highest dose activity change, negative = cytotoxicity, actives largely listed as cytotoxic;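 further: 0% = DMSO-treated cells and -100% = medium-only wells without cells; nearly all actives have a fitted effect of over 30% in size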
#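 HEK-293-SNCA-luc cells (1500/well) plated 24 h, then exposed 24 h to a dilution series; GF-AFC added 30 min at 37C, fluorescence 405/540 nm; normalised to medium-only and DMSO wells, Hill fit.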
# SNCA expr inh – SNCA gene expression inhibition; AID 1671194; 140,000 tested, 0.17% active; Potency, µM (doses to about 57.2 µM), for the others: at the highest dose activity change, negative = inhibition, usual class: inhibitors; HEK-293 SNCA-luciferase knock-in, luminescence, 24 h;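 further: plate controls were DMSO cells for no effect and cell-free wells for full effect; nearly all actives have a fitted effect of over 45% in size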
# NPR1 antag cnf – confirmation of human Npr1 natriuretic peptide receptor antagonists | Potency, µM (top dose mostly 57.6 µM), without a hit: top-dose activity change, negative = inhibition, most hits filed as inhibitors | 1,400 tested, 76% active | HEK293 hNpr1 cGMP GloSensor luminescence, ANP-stimulated | shares compounds with NPR1 antag; calls by dose curve; further: nearly all actives have a fitted effect of over 70% in size
# Npr2 selectivity – selectivity test of Npr1 antagonists against human Npr2. shares compounds with NPR1 antag. HEK293 hNpr2 GloSensor cGMP luminescence, CNP-stimulated. Potency, µM (titrated, usually from 57.6 µM), inactives show at the top dose activity change, negative = inhibition, most hits filed as inhibitors. 1,400 tested, 67% active; calls by dose curve; further: nearly all actives have a fitted effect of over 70% in size
# FLuc inh counter – inhibits firefly luciferase, false Npr1 antagonist flag. shares compounds with NPR1 antag. purified FLuc enzyme, luminescence, Km substrate. Potency, µM (highest dose often 57.6 µM), without a hit: at the highest dose activity change, negative = inhibition, hits mostly inhibitors. 1,400 tested, 0.7% active. AID 1347047; further: 0% is about no effect
# GloSensor cGMP – reduces cGMP signal in GloSensor control cells. shares compounds with NPR1 antag. 1,400 tested, 69% active. HEK293 GloSensor cGMP, SNP-stimulated, luminescence. Potency, µM (titrated, usually from 57.6 µM), without a hit: top-dose activity change, negative = inhibition, hits mostly inhibitors; calls by dose curve; further: on the % scale 0 is the no-effect control and ±100 the full control effect; nearly all actives have a fitted effect of over 70% in size
# * hit, by the source's call; i = inactive; ? = inconclusive; nt = no result given; [ ] = remark or other dose. Most compounds without a hit are left out; they make up all but 7.4% or so of the library. Unless noted, the call rests on the fitted dose curve; in most records, active means well fitted curve in the direction sought with a large enough effect; inconclusive means small, poorly fitted or top-dose-only effect, or another doubt; inactive means no such curve, though single readings can be large; an effect the other way counts as inactive or inconclusive. Potency means the concentration at half of the fitted maximal effect.
SMILES,Luciferase inh,HEK cytotox,NIH3T3 tox,NPR1 antag,HEK293 viab,SNCA expr inh,NPR1 antag cnf,Npr2 selectivity,FLuc inh counter,GloSensor cGMP
CCc1cc(N2CCCC(C(=O)c3sccc3C)C2)ncn1 (stereo not given),i,32µM*,-39%,7.1µM*,-19%,-6%,7.7µM*,12µM*,3%,7.7µM*
O=C(NCC1CNCCOC1)c1ccc2nc(-c3ccc(F)cc3)cn2c1 (stereo not given),?,?,?,-6%,2%,72%,nt,nt,nt,nt
NC(=O)Cc1c[nH]c2ncc(-c3ccc(F)c(Cl)c3)cc12,i,?,?,-13%[70.6 µM],4%[87.6 µM],5%[87.6 µM],nt,nt,nt,nt
CC(=O)N1CCN(c2nc3c(s2)CC(C(=O)Nc2cc(F)cc(F)c2)CC3)CC1 (stereo not given),i,10µM*,?,10µM*,?,-25%,17µM*,19µM*,44%,11µM*
O=C1c2cnc(-c3ccccc3)nc2OCCN1c1cccc(C(F)(F)F)c1,?,?,?,?,-6%[87.6 µM],64%[87.6 µM],nt,nt,nt,nt
CCOc1ccc(CC(=O)Nc2cccn3nc(C)nc23)cc1,i,i,-3%,5%,3%,36%,nt,nt,nt,nt
COc1ccc(CN(C)C(=O)c2ccc3oc(C)cc3c2)c2cccnc12,i,?,?,5µM*,?,5%,6.9µM*,6.9µM*,1%,4.3µM*
COc1cccc(-c2c(C(=O)Nc3ccc(C)cc3)nc3sccn23)c1,nt,?,-23%,nt,-11%,-12%,nt,nt,nt,nt
COc1ccc(-c2cc(N3CCCN(C(=O)c4cccc(Br)c4)CC3)n[nH]2)cc1,i,?,?,?,-21%,13%,?,14µM*,-9%,-21%
O=C(NCCn1cccc1-c1nc(-c2ccc3c(c2)OCO3)no1)c1ccc(F)cc1,?,?,?,?,?,-7%,nt,nt,nt,nt
COCCN1C(=O)c2ccccc2C(C(=O)Nc2cc(Cl)ccc2OC)C12CCCC2 (stereo not given),i,?,-22%,?,-10%,-21%,14µM*,8.6µM*,5%,11%
COc1ccc(Cl)cc1NC(=O)N1CC(c2noc(-c3ccncc3)n2)C1,i,?,-24%,0%,1%,-7%,nt,nt,nt,nt
Cc1nc(N2CCC(NC(=O)c3ccc4ccccc4n3)CC2)cc(C(F)(F)F)n1,i,45µM*,?,10µM*,-13%,-14%,14µM*,14µM*,1%,12µM*
CCOCCOC1CCN(C(=O)c2cccc(F)c2)CC1,i,8%,i,-1%,1%[12.5 µM],?,nt,nt,nt,nt
COc1ccccc1CC(=O)N1CCN(C(=O)c2nnn3c2COC(c2ccc(C)cc2)C3)CC1 (stereo not given),i,?,-33%,10µM*,-15%,-21%,19µM*,19µM*,2%,15µM*
O=C(c1ccc(F)c(F)c1)N1CCC(n2cc(-c3nc(-c4ccccc4)no3)nn2)CC1,i,?,?,11µM*,10%,9%,24µM*,24µM*,-22%,22µM*
COc1ccc(C(=O)N2CCCC(c3noc(COc4ccccc4)n3)C2)cc1OC (stereo not given),i,?,-6%,0%,-7%[12.5 µM],-8%,nt,nt,nt,nt
Cc1ccc(C(=O)N2CCN(c3cc(-c4ccc(Cl)cc4)[nH]n3)CC2)cc1F,i,?,?,18µM*,2%,0%,27µM*,22µM*,1%,24µM*
CC#CCn1c(N2CCC[C@@H](N)C2)nc2c1c(=O)n(Cc1nc(C)c3ccccc3n1)c(=O)n2C,nt,nt,nt,nt,?,-1%,nt,nt,nt,nt
CC(C)(C)c1nnc([C@H]2CCN(C(=O)C3CC3)C2)o1,i,2%[230 µM],i,3%[70.6 µM],-4%[87.6 µM],-24%[87.6 µM],nt,nt,nt,nt
Cc1nn2c(c1-c1ccnn1C(C)C)N(Cc1cccc(C#N)c1)CCC2,i,14µM*,14µM*,?,?,2.8µM*,2.8µM*,?,-1%[86.2 µM],?
COc1cc(OC)cc(C(=O)N2CCCN(c3cc(-c4ccc(Br)cc4)[nH]n3)CC2)c1,i,40µM*,32µM*,11µM*,-19%,?,24µM*,22µM*,-2%,27µM*
O=C(Cc1ccccn1)N1CCC(C(=O)N2CCC(N3Cc4ccccc4C3=O)CC2)CC1,nt,3%,3%,nt,-4%,116%,nt,nt,nt,nt
CN(CCc1ccccc1)C(=O)CCC1CCN(c2cc(NC3CC3)ncn2)CC1,i,35µM*,?,11µM*,-10%,?,22µM*,22µM*,-14%,14µM*
O=C(c1cc(F)ccc1F)N1CCC(Cc2nc(-c3ccc(F)cc3)no2)CC1,i,?,?,3.2µM*,7%,?,3.1µM*,4.8µM*,4%,3.1µM*
COC(=O)c1cccc(NC(=S)N[C@@H]2C=C[C@@H](c3c(C)nn(-c4ccccc4[N+](=O)[O-])c3C)C2)c1,i,40µM*,40µM*,13µM*,?,?,19µM*,?,-8%,24µM*

# Screening results from PubChem BioAssay.
